Screens: PubChem BioAssay, The Scripps Research Institute Molecular Screening Center
PLC-gamma1 inh = inhibitors of human phospholipase C gamma1; 370,000 compounds, 0.84% hits; P19174; purified PLC-gamma1, fluorogenic substrate, fluorescence; inhibition, % at 12.2 µM; in the data active = inhibition above about 9.5%
ADAM17 inh = ADAM17 inhibition, QFRET primary screen | P78536 | recombinant ADAM17, EDANS/DABCYL FRET peptide cleavage | inhibition, % at 6.95 µM | 370,000 compounds, 0.83% hits;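 active = inhibition above the mean of compounds lying between control limits plus 3 SD, set per campaign, cut at about 8.5% in these data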
proKLK7 act = activators of human kallikrein-7 zymogen | purified proKLK7, EDANS-DABCYL substrate fluorescence; 100% is mature enzyme control, 0% vehicle | P49862 | 370,000 compounds, 0.9% hits | activation, % at 7 µM;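 active = activation above the mean of all tested compounds plus 3 SD, computed per campaign excluding outliers beyond control limits, cut at about 13% in these data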
ADAM10 inh = inhibitors of human ADAM10 | inhibition, % at 7 µM | O14672 | recombinant ADAM10, EDANS/DABCYL FRET peptide cleavage, 3 h | AID 720582 | 370,000 compounds, 0.62% hits;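 active = inhibition above a per-campaign cutoff equal to the mean of compounds falling between control-based bounds plus 3 SD, cut at about 20% in these data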
Target sequence (O14672 214-748 limits assumed): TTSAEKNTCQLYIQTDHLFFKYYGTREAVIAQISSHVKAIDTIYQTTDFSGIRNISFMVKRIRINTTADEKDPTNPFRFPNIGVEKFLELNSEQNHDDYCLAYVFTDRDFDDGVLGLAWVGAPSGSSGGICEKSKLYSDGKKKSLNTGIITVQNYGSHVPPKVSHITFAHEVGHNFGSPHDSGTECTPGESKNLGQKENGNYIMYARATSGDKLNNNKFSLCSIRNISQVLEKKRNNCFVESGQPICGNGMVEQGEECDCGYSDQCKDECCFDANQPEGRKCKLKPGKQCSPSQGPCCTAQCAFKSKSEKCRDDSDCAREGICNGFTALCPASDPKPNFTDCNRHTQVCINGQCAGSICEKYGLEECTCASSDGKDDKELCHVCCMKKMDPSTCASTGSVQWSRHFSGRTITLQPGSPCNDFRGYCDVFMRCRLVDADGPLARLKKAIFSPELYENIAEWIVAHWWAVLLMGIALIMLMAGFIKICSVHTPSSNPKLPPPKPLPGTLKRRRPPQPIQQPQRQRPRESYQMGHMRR
PLCb3 inh = inhibitors of human phospholipase C beta3; Q01970; Purified PLC-beta3, fluorogenic substrate, fluorescence; inhibition, % at 12.2 µM; 370,000 compounds, 0.18% hits; in the data active = inhibition above about 11%
KLK7 act conf = proKLK7 activation, confirmation; purified proKLK7, EDANS-DABCYL substrate fluorescence; scaled: vehicle 0, mature enzyme 100; shares compounds with proKLK7 act; 3,200 compounds, 68% hits; AID 686949; activation, % at 7 µM;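 active = activation, as change over the incubation, above the mean of all tested compounds plus 3 SD, cut at about 13% in these data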
EDANS-DABCYL int = optically interferes with EDANS-DABCYL signal, flagging KLK7 hits | shares compounds with proKLK7 act | EDANS-DABCYL substrate fluorescence interference, no enzyme, 4 h; solvent 0%, active enzyme control 100% | activation, % at 7 µM | 3,200 compounds, 80% hits | AID 686952;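 active = activation above the all-compound mean plus 3 SD, ignoring values outside control-based bounds, cut at about 4.8% in these data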;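 also: value is the 4 h activation minus the activation read at time zero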
K7 EDANS ctr = EDANS fluorescence interference in dose response, no enzyme | EDANS-DABCYL peptide fluorescence interference | EC50, µM | 250 compounds, 20% hits | shares compounds with proKLK7 act;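 active = compounds that raise the fluorescence signal in this interference counterscreen, with EC50 at or below 10 µM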;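 also: intact quenched peptide substrate alone read at 355 nm excitation and 520 nm emission; signal is fluorescence gain from T0 to T4 after four hours at room temperature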
Of the large screens only hits and unclear results are named; the others gave an inactive call (follow-up assays come after a bar, where shown). In the library only some 2.9% were active in any assay of this set; here they are far more common.

CCN1CCN(C(=O)COc2ccc3c(c2)C(=O)CC2(CCN(C(C)=O)CC2)O3)CC1	proKLK7 act 35.8 | KLK7 act conf 81.6 | EDANS-DABCYL int 63.2 | K7 EDANS ctr inactive
CC1(O)CCC2C3CCC4=CC(=O)CCC4=C3C=CC21C (stereo not given)	proKLK7 act 14.2 | KLK7 act conf 13.4 | EDANS-DABCYL int 23.1
COC(=O)C1=C(c2cccc(OCc3ccccc3)c2)C[C@@H]2CC[C@H]1N2C	none
Nc1c(C(=O)NCc2ccco2)c2nc3ccccc3nc2n1CCN1CCCCC1	proKLK7 act 62.8 | KLK7 act conf inactive | EDANS-DABCYL int inactive
NC(=O)CN1CC(c2ccccc2)CC1=O (stereo not given)	none
O=C(CN1CCCC1)Nc1ccc(Cl)cc1C(=O)c1ccccc1	none
COCCNC(=O)N1[C@H]2CC[C@@H]1C(C(=O)OC)=C(c1ccc(-c3ccccc3)c(F)c1)C2	none
C#CCN[C@H](C)Cc1ccccc1	none
Cc1ccc(C(=O)N[C@@H](C)CN2C3=NC[C@@H](Cc4ccccc4)N3C[C@H]2Cc2ccc(O)cc2)cc1Br	PLC-gamma1 inh 12.9
OC(CN1CCCCC1)c1c[nH]c2ccccc12 (stereo not given)	none
COCCCn1c(N)c(C(=O)OCCOC)c2nc3ccccc3nc21	proKLK7 act 84.1 | KLK7 act conf 71.3 | EDANS-DABCYL int 78.0
CN1C(=O)C(C2CCCCC2)C(=O)N(C)C1=O	none
COC(=O)C1=C(c2ccc(F)cc2F)C[C@@H]2CC[C@H]1N2C(=O)NCCO	none
COC(=O)C12CCc3c(ccc4cc(OC)ccc34)C1=CC(=O)C2 (stereo not given)	proKLK7 act 92.9 | KLK7 act conf 65.2 | EDANS-DABCYL int 79.3
Cc1c(CC(=O)N2C[C@H]3C[C@@H](C2)c2cccc(=O)n2C3)c(=O)oc2cc(O)c(Cl)cc12	proKLK7 act 72.6 | KLK7 act conf 59.5 | EDANS-DABCYL int 67.7
COc1ccc(C(c2nnnn2Cc2ccccc2)N2CCC(n3c(=O)[nH]c4ccccc43)CC2)cc1 (stereo not given)	none
COc1cc([C@H]2OC[C@H]3[C@@H]2CO[C@@H]3c2cc(OC)c(O[C@@H]3O[C@H](CO)[C@@H](O)[C@H](O)[C@H]3O)c(OC)c2)cc(OC)c1O[C@H]1O[C@@H](CO)[C@H](O)[C@@H](O)[C@@H]1O	none
COC(=O)C1=C(c2ccc(F)cc2OCc2ccccc2)C[C@@H]2CC[C@H]1N2C(=O)NCc1ccc(C)cc1	none
COC(=O)C1=C(c2ccc(F)cc2OCc2ccccc2)C[C@@H]2CC[C@H]1N2C(=O)NCc1ccc(F)cc1	none
Cc1ccc(Cl)cc1N1CCN(CCN)CC1	PLC-gamma1 inh 16.3
Cc1ccc2c(c1)=NC(=O)/C(=C/c1c(O)[nH]c(=O)[nH]c1=O)C=2	proKLK7 act 17.8 | KLK7 act conf 45.9 | EDANS-DABCYL int 45.0
CN(C)CCN=Cc1c(O)n(CCC2=CCCCC2)c(=O)[nH]c1=O	proKLK7 act 27.2 | KLK7 act conf inactive | EDANS-DABCYL int inactive
CCc1sc(C(=O)N2CCC3(CC2)OCCO3)cc1Br	none
Cc1ccsc1C(=O)C1CCCN(Cc2cn(C)nc2C)C1 (stereo not given)	none
O=C(CNCc1c(F)cccc1F)N1CCC2(CC1)OCCO2	none
CCOP(=O)(OCC)C(NC(=O)CC(C)C)C(Cl)(Cl)Cl (stereo not given)	none
Cc1c(CCC(=O)N2C[C@H]3C[C@@H](C2)c2cccc(=O)n2C3)c(=O)oc2c(C)c(O)ccc12	proKLK7 act 84.4 | KLK7 act conf 73.2 | EDANS-DABCYL int 77.6
CC(C)N(CCC(C(N)=O)(c1ccccc1)c1ccccn1)C(C)C (stereo not given)	none
O=C(O)C1C(C(=O)O)C2(Cl)C(Cl)=C(Cl)C1(Cl)C2(Cl)Cl (stereo not given)	none
O=c1cccc2n1CC1CC2CN(S(=O)(=O)c2ccccc2)C1 (stereo not given)	none
O=c1ccc2cc(OC3O[C@H](CO)[C@@H](O)[C@H](O)[C@H]3O)c(O)cc2o1 (stereo not given in full)	proKLK7 act 53.0 | KLK7 act conf 59.1 | EDANS-DABCYL int 74.0
CCOC(=O)c1c(N)n(CCCOC(=O)c2ccco2)c2nc3ccccc3nc12	proKLK7 act 39.2 | KLK7 act conf 63.3 | EDANS-DABCYL int 63.9
CN1C(=O)C(=Cc2sc(=O)n(-c3ccccc3)c2N(C)C)C(=O)N(C)C1=O	none
COC(=O)C1=C(c2ccc(OC(F)(F)F)cc2)C[C@@H]2CC[C@H]1N2C(=O)N1CCCCC1	none
O=C(COc1ccc2ccccc2c1)N1CCN(Cc2c[nH]c3ccccc23)CC1	ADAM17 inh 8.7
CCOC(=O)c1c(NS(=O)(=O)c2ccccc2)n(CCCOC)c2nc3ccccc3nc12	proKLK7 act 81.9 | KLK7 act conf 66.2 | EDANS-DABCYL int 70.0
COc1ccc(S(=O)(=O)NC(CC(=O)N2CCC3(CC2)OCCO3)c2ccco2)cc1 (stereo not given)	none
COC(=O)C1=C(c2ccc(F)cc2OCc2ccccc2)C[C@@H]2CC[C@H]1N2C(=O)NC1Cc2ccccc2C1	ADAM17 inh 10.2
CCOC(=O)c1cc2c(cn1)[nH]c1ccccc12	proKLK7 act 20.3 | KLK7 act conf inactive | EDANS-DABCYL int inactive
CN1CCN(c2ccc3c(c2)S(=O)(=O)c2ccccc2C3=O)CC1	proKLK7 act 19.8 | KLK7 act conf inactive | EDANS-DABCYL int 4.2
CCOc1ccc(-c2cc(C)[n+](CCN3CCOCC3)c(-c3ccc(OCC)cc3)c2)cc1	proKLK7 act 25.2 | KLK7 act conf 28.9 | EDANS-DABCYL int 28.4
CC(Cc1ccccc1)NC(=O)Cc1ccc([N+](=O)[O-])cc1 (stereo not given)	PLC-gamma1 inh 9.8
COc1cc2c(cc1OC)C(c1c(O)n(CCc3ccccc3)c(=S)[nH]c1=O)NCC2 (stereo not given)	proKLK7 act 95.2 | KLK7 act conf 85.3 | EDANS-DABCYL int 83.9
O=[N+]([O-])c1ccc(Nc2ccccc2)cc1	none
CC[C@@H](CO)NC(=O)[C@@H]1C=C2c3cccc4[nH]cc(c34)C[C@H]2N(C)C1	proKLK7 act 19.5 | KLK7 act conf inactive | EDANS-DABCYL int inactive
COc1ccc(OC(=O)N(C)C[C@H]2OCc3cnnn3CCCC(=O)N([C@@H](C)CO)C[C@@H]2C)cc1	none
Cc1nc2c(=O)n(C)c(=O)nc-2n(C)n1	PLC-gamma1 inh 59.8
Nc1ccc(Cc2ccc(N)cc2)cc1	PLCb3 inh 10.7
